# Assay results reported in PubChem BioAssay (NCATS).
# Records with an inconclusive call do not appear. Entries that show only a call come without a potency. Calls of active or inactive are those of the source. The call rests on the fitted dose curve; in most records, active means well fitted curve in the direction sought with a large enough effect; inconclusive means small, poorly fitted or top-dose-only effect, or another doubt; inactive means no such curve, though single readings can be large; an effect the other way counts as inactive or inconclusive.
# How the values were obtained:
# [1] = qHTS of pediatric cancer cell lines to identify multiple opportunities for drug repurposing: Confirmatory screen for A673 cells (AID 1347110);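 further: cells exposed to compound for 48 h before the viability read; nearly all actives have a fitted effect of over 65% in size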
# Summary of the method: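 Viability was read as ATP luminescence (CellTiter-Glo) after 48 h of compound exposure at 37 C in A673 cells seeded at 500-1,000/well. Titrations reached 46 uM final, with 11 points in the confirmatory screen. Concentration-response curves were fitted directly.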
# [2] = qHTS of pediatric cancer cell lines to identify multiple opportunities for drug repurposing: Confirmatory screen for BT-12 cells (AID 1347112); further: nearly all actives have a fitted effect of over 55% in size; further: potency means the concentration at half of the fitted maximal effect
# Summary of the method: (§1)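 Cells (500-1,000/well) rested 5 h, then received compounds for 48 h; metabolically active cells were measured by CellTiter-Glo luminescence. Final concentrations spanned up to 46 µM (MIPE, 11-point) or 0.59 nM-46 µM (NPC, 8-point) in primary screens, 11-point in follow-ups.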
# [3] = qHTS of pediatric cancer cell lines to identify multiple opportunities for drug repurposing: Confirmatory screen for LAN-5 cells (AID 1347113); further: nearly all actives have a fitted effect of over 65% in size; further: potency means the concentration at half of the fitted maximal effect
# Summary of the method: as §1
# [4] = qHTS of pediatric cancer cell lines to identify multiple opportunities for drug repurposing: Confirmatory screen for DAOY cells (AID 1347114); further: nearly all actives have a fitted effect of over 65% in size; further: potency means the concentration at half of the fitted maximal effect
# Summary of the method: (§2)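 Viability measured as metabolically active cells via CellTiter-Glo luminescence following 48 hours of compound exposure, 11-point dilutions in confirmatory testing. 500-1,000 cells/well plated 5 hours before dosing; controls were DMSO and 2.3 µM bortezomib.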
# [5] = qHTS of pediatric cancer cell lines to identify multiple opportunities for drug repurposing: Confirmatory screen for NB-EBc1 cells (AID 1347115);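 further: cells exposed to compound for 48 h before the viability read; nearly all actives have a fitted effect of over 45% in size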
# Summary of the method: as §1
# [6] = qHTS of pediatric cancer cell lines to identify multiple opportunities for drug repurposing: Confirmatory screen for SJ-GBM2 cells (AID 1347116); further: nearly all actives have a fitted effect of over 60% in size; further: potency means the concentration at half of the fitted maximal effect
# Summary of the method: as §2
# [7] = qHTS of pediatric cancer cell lines to identify multiple opportunities for drug repurposing: Confirmatory screen for control Hh wild type fibroblast cells (AID 1347121); further: nearly all actives have a fitted effect of over 70% in size; further: potency means the concentration at half of the fitted maximal effect
# Summary of the method: as §1
# [8] = qHTS of pediatric cancer cell lines to identify multiple opportunities for drug repurposing: Confirmatory screen for U-2 OS cells (AID 1347122); further: nearly all actives have a fitted effect of over 65% in size; further: potency means the concentration at half of the fitted maximal effect
# Summary of the method: as §1
# [9] = qHTS of pediatric cancer cell lines to identify multiple opportunities for drug repurposing: Confirmatory screen for RD cells (AID 1347124); further: potency means the concentration at half of the fitted maximal effect
# Summary of the method: as §1
# [10] = qHTS of pediatric cancer cell lines to identify multiple opportunities for drug repurposing: Confirmatory screen for Rh18 cells (AID 1347125); further: nearly all actives have a fitted effect of over 55% in size; further: potency means the concentration at half of the fitted maximal effect
# Summary of the method: as §1
# [11] = qHTS of pediatric cancer cell lines to identify multiple opportunities for drug repurposing: Confirmatory screen for Rh30 cells (AID 1347126); further: nearly all actives have a fitted effect of over 55% in size; further: potency means the concentration at half of the fitted maximal effect
# Summary of the method: as §1
# [12] = qHTS of pediatric cancer cell lines to identify multiple opportunities for drug repurposing: Confirmatory screen for Saos-2 cells (AID 1347127); further: nearly all actives have a fitted effect of over 60% in size
# Summary of the method: as §1
# [13] = qHTS of pediatric cancer cell lines to identify multiple opportunities for drug repurposing: Confirmatory screen for OHS-50 cells (AID 1347128);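 further: compound exposure lasted 48 h at 37 degrees C; nearly all actives have a fitted effect of over 55% in size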; further: potency means the concentration at half of the fitted maximal effect
# Summary of the method: as §1
# [14] = qHTS of pediatric cancer cell lines to identify multiple opportunities for drug repurposing: Confirmatory screen for SK-N-SH cells (AID 1347129);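 further: cells exposed to compound for 48 h before viability read; nearly all actives have a fitted effect of over 60% in size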; further: potency means the concentration at half of the fitted maximal effect
# Summary of the method: as §1
# [15] = target: N-terminal Xaa-Pro-Lys N-methyltransferase 1 (Homo sapiens) (UniProt Q9BV86); test: qHTS Assay for Inhibitors of N-terminal methyltransferase 1 (NTMT1): LOPAC validation of the NTMT1 SAHH-coupled ThioGlo3 Assay (AID 1347143);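 further: SAH from peptide methylation measured as thiol fluorescence via SAHH coupling and ThioGlo3; nearly all actives have a fitted effect of over 70% in size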; further: potency means the concentration at half of the fitted maximal effect
# Chain of N-terminal Xaa-Pro-Lys N-methyltransferase 1 (Homo sapiens) (Q9BV86 whole entry, looked up): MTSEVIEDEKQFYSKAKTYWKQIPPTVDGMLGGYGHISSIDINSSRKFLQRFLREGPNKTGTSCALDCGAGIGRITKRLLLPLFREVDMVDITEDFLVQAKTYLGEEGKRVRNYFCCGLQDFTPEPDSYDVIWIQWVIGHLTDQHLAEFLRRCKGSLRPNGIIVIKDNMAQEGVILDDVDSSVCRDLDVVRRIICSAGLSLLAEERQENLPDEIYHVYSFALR
# Summary of the method: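 NTMT1 125nM + cpds (various conc.), 1 min RT; add SAM 100uM/SAHH 10uM/ThioGlo3 15uM (addition mix). SAHH-coupled thiol detection, Ex340/Em450, t0 and 30 min RT; signal normalized to background. LOPAC 1280-cpd pilot.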
# [16] = test system: Zika virus NS2B-NS3 protease (unlinked); test: Optimization of GU AMC qHTS for Zika virus inhibitors: Unlinked NS2B-NS3 protease assay (AID 1347151); further: nearly all actives have a fitted effect of over 80% in size; further: potency means the concentration at half of the fitted maximal effect
# Summary of the method: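 Fluorescence gain (340/450 nm) over 15 min at room temperature, ~20% conversion, gave percent inhibition fitted to a 4-parameter Hill equation; enzyme was unlinked NS2B-NS3 (25 nM final), pH 8.0 Tris buffer.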
# [17] = qHTS of pediatric cancer cell lines to identify multiple opportunities for drug repurposing: Confirmatory screen for SK-N-MC cells (AID 1347111);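 further: potency means the concentration at half of the fitted maximal effect; cells exposed to compound for 48 h before the readout; nearly all actives have a fitted effect of over 70% in size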
# Summary of the method: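 Seed 500-1,000 cells/well; rest 5 h at 37 degrees C. Pin-transfer compounds, 11-point titration. Incubate 48 h. Add CellTiter-Glo, 15 min RT, read luminescence.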
# [18] = qHTS of pediatric cancer cell lines to identify multiple opportunities for drug repurposing: Confirmatory screen for BT-37 cells (AID 1347117); further: nearly all actives have a fitted effect of over 55% in size; further: potency means the concentration at half of the fitted maximal effect
# Summary of the method: as §1
# [19] = qHTS of pediatric cancer cell lines to identify multiple opportunities for drug repurposing: Confirmatory screen for TC32 cells (AID 1347118)
# Summary of the method: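 Luminescent ATP read-out (CellTiter-Glo) of metabolically active TC32 cells after 48 h exposure. Concentration-response curves came from 11-point (MIPE, 0.78 nM–46 µM) or 8-point (NPC, 0.59 nM–46 µM) primary titrations; follow-up used 11 points.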
# [20] = test system: Zika virus NS2B-NS3 protease (linked construct); test: Confirmatory screen NINDS AMC qHTS for Zika virus inhibitors (AID 1347152); settings: Purified linked NS2B-NS3, AMC substrate fluorescence; further: potency means the concentration at half of the fitted maximal effect; nearly all actives have a fitted effect of over 70% in size
# Summary of the method: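 IC50s from 4-parameter Hill fits of percent inhibition, based on AMC fluorescence gain (340/450 nm) over 15 min with 10 microM Bz-Nle-KRR-AMC. Enzyme: 1 nM linked NS2B-NS3 in Tris-HCl pH 8.0; 15-min compound preincubation.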
compound,measurement,setting,value
CC(C)(C(=O)NCC(F)(F)C(F)(F)F)C(=O)N[C@@H]1C(=O)Nc2ccccc2-c2ccccc21,Potency,[1],inactive
same,Potency,[2],inactive
same,Potency,[3],inactive
same,Potency,[4],inactive
same,Potency,[5],inactive
same,Potency,[6],inactive
same,Potency,[7],inactive
same,Potency,[8],inactive
same,Potency,[9],inactive
same,Potency,[10],inactive
same,Potency,[11],inactive
same,Potency,[12],inactive
same,Potency,[13],inactive
O=c1cc(-c2ccc(O)cc2)oc2cc(O)cc(O)c12,Potency,[3],inactive
same,Potency,[4],inactive
same,Potency,[6],inactive
same,Potency,[7],inactive
same,Potency,[8],inactive
same,Potency,[9],inactive
same,Potency,[12],inactive
same,Potency,[14],inactive
same,Potency,[15],89.1 µM (active)
CN(C)CCC(c1ccccc1)c1ccccn1 (stereo unspecified),Potency,[15],inactive
same,Potency,[16],inactive
COc1cc2ncnc(Nc3ccc(F)c(Cl)c3)c2cc1OCCCN1CCOCC1,Potency,[17],33.9 µM (active)
same,Potency,[2],42.7 µM (active)
same,Potency,[3],33.9 µM (active)
same,Potency,[4],38 µM (active)
same,Potency,[6],2.4 µM (active)
same,Potency,[18],13.5 µM (active)
same,Potency,[19],33.9 µM (active)
same,Potency,[7],47.9 µM (active)
same,Potency,[8],26.9 µM (active)
same,Potency,[9],1.51 µM (active)
same,Potency,[10],38 µM (active)
same,Potency,[11],8.51 µM (active)
same,Potency,[13],38 µM (active)
same,Potency,[14],34 µM (active)
CCCCCCCCCCCC1=C(O)C(=O)C=C(O)C1=O,Potency,[17],16.5 µM (active)
same,Potency,[2],inactive
same,Potency,[4],inactive
same,Potency,[5],inactive
same,Potency,[6],inactive
same,Potency,[18],inactive
same,Potency,[19],10.4 µM (active)
same,Potency,[7],inactive
same,Potency,[9],inactive
same,Potency,[10],inactive
same,Potency,[11],inactive
same,Potency,[12],inactive
COc1ccccc1N1CCN(CCCNc2cc(=O)n(C)c(=O)n2C)CC1,Potency,[15],inactive
same,Potency,[16],inactive
Cc1cc(OCCCc2c(C(=O)O)n(Cc3cccnc3)c3c(-c4c(COc5ccc(N6CCN([S+](C)(=O)[O-])CC6)cc5)nn(C)c4C)cccc23)cc(C)c1Cl,Potency,[17],20.8 µM (active)
same,Potency,[5],inactive
same,Potency,[18],18.5 µM (active)
same,Potency,[8],2.61 µM (active)
same,Potency,[14],inactive
O=c1cc(-c2ccccc2)oc2cc(O)c(O)c(O)c12,Potency,[16],2.71 µM (active)
CS(=O)c1ccc(-c2nc(-c3ccc(F)cc3)c(-c3ccncc3)[nH]2)cc1 (stereo unspecified),Potency,[20],24.1 µM (active)
C[C@H](NC(=O)C(=O)Nc1ccccc1C(C)(C)C)C(=O)N[C@@H](CC(=O)O)C(=O)COc1c(F)c(F)cc(F)c1F,Potency,[16],inactive
CC(C)NCC(O)COc1cccc2[nH]ccc12 (stereo unspecified),Potency,[15],inactive
same,Potency,[16],inactive
CCN1CCC[C@H]1CNC(=O)c1cc(S(N)(=O)=O)ccc1OC,Potency,[15],inactive
same,Potency,[16],inactive
NC(N)=Nc1nc(CSCC/C(N)=N/S(N)(=O)=O)cs1,Potency,[15],inactive
same,Potency,[16],inactive
O=C1NCC2(CCN(CCc3ccccc3)CC2)O1,Potency,[15],inactive
same,Potency,[16],inactive
NC(=O)c1cccc2[nH]c(-c3ccc([C@H]4CCCN4)cc3F)nc12,Potency,[20],27.1 µM (active)
CCN(CC)C(=O)c1ccc(O)c(OC)c1,Potency,[16],inactive
COc1ccc2cc(-c3nc(-c4ccc(S(C)=O)cc4)[nH]c3-c3ccncc3)ccc2c1 (stereo unspecified),Potency,[20],17.1 µM (active)
Clc1ccc(C(c2ccc(Cl)cc2)n2cc[n+](CC(OCc3ccc(Cl)cc3Cl)c3ccc(Cl)cc3Cl)c2)cc1 (stereo unspecified),Potency,[16],inactive
CCCCC1C(=O)N(c2ccccc2)N(c2ccccc2)C1=O,Potency,[15],inactive
same,Potency,[16],inactive
CCN(CC)CCOC(=O)c1ccc(N)cc1,Potency,[15],inactive
same,Potency,[16],inactive
COc1ccc(Cc2nccc3cc(OC)c(OC)cc23)cc1OC,Potency,[16],inactive
NC(=O)c1ccc2nc(-c3ccc(Oc4ccc(Cl)cc4)cc3)[nH]c2c1,Potency,[20],34.1 µM (active)
COC(=O)[C@@H]1[C@H]2C[C@H]3c4[nH]c5ccccc5c4CCN3C[C@@H]2CC[C@@H]1O,Potency,[15],79.4 µM (active)
same,Potency,[16],inactive
CC(=O)c1ccc(S(=O)(=O)NC(=O)NC2CCCCC2)cc1,Potency,[15],inactive
same,Potency,[16],inactive
C[N+](C)(C)CCCCCC[N+](C)(C)C,Potency,[15],inactive
same,Potency,[16],inactive
NCCS,Potency,[16],inactive
CCCNC(=O)NS(=O)(=O)c1ccc(Cl)cc1,Potency,[15],inactive
same,Potency,[16],inactive
O=C1NC(=O)C(c2ccccc2)(c2ccccc2)N1,Potency,[15],inactive
same,Potency,[16],inactive
CC(=O)O[C@]1(C(C)=O)CC[C@H]2[C@@H]3C=C(Cl)C4=CC(=O)[C@@H]5C[C@@H]5[C@]4(C)[C@H]3CC[C@@]21C,Potency,[15],inactive
same,Potency,[16],inactive
CCn1cc(C(=O)O)c(=O)c2ccc(C)nc21,Potency,[16],inactive
O=C(NCCN1CCOCC1)c1ccc(Cl)cc1,Potency,[15],inactive
same,Potency,[16],inactive
CC=CCC(C)C(O)C1C(=O)NC(CC)C(=O)N(C)CC(=O)N(C)C(CC(C)C)C(=O)NC(C(C)C)C(=O)N(C)C(CC(C)C)C(=O)NC(C)C(=O)NC(C)C(=O)N(C)C(CC(C)C)C(=O)N(C)C(CC(C)C)C(=O)N(C)C(C(C)C)C(=O)N1C (stereo unspecified),Potency,[16],inactive
Cc1cccc(C)c1OCC(C)N (stereo unspecified),Potency,[15],inactive
same,Potency,[16],inactive
CC(=O)N[C@@H](CS)C(=O)O,Potency,[15],inactive
same,Potency,[16],inactive
Clc1ccc(Cn2c(CN3CCCC3)nc3ccccc32)cc1,Potency,[15],inactive
same,Potency,[16],inactive
CCN(CC)CCNC(=O)c1ccc(N)cc1,Potency,[15],inactive
same,Potency,[16],inactive
CC(C)(C)c1ccc(C(O)CCCN2CCC(C(O)(c3ccccc3)c3ccccc3)CC2)cc1 (stereo unspecified),Potency,[15],inactive
same,Potency,[16],inactive
CC/C(=C(\c1ccccc1)c1ccc(OCCN(C)C)cc1)c1ccccc1,Potency,[16],inactive
